Test results as given in PubChem BioAssay (Tox21).
Several values for one entry are separate records, joined by “and”; a condition that tells them apart may be missing. Identical values can stand only once. Records with an inconclusive call do not appear. A structure can be active in one record and inactive in another. Activity calls are given as the source filed them. Unless noted, the call rests on the fitted dose curve; in most records, active means well fitted curve in the direction sought with a large enough effect in the repeat runs; inconclusive means weak or mixed curves; inactive means no such curve, though single readings can be large; an effect the other way counts as inactive or inconclusive.

Experiments:
[1] = A CellTox Green Cytotoxicity Assay to monitor cytotoxicity in HepG2 cells - 8 hour (AID 1224890); further: nearly all actives have a fitted effect of over 45% in size
Method in brief: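 HepG2 cells were seeded together with the CellTox Green dye at 600 cells/well, left 5 h at 37 C/5% CO2, then given compounds in DMSO. Fluorescence from dye bound to dead-cell DNA was read repeatedly over 40 h of treatment at 37 C.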

[2] = qHTS assay to identify small molecule antagonists of the estrogen receptor alpha (ER-alpha) signaling pathway using the BG1 cell line in the presence of 0.1 nM 17-beta-estradiol - cell viability counter screen (AID 1259241); further: nearly all actives have a fitted effect of over 40% in size; further: potency means the concentration at half of the fitted maximal effect
Method in brief: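 In this screen, hormone-deprived VM7Luc4E2 cells were seeded at 4,000 per well, dosed with compound and 0.1 nM estradiol final, and incubated 22 hr at 37C and 5% CO2; fluorogenic live-cell protease signal reported viability.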

[3] = qHTS assay to identify small molecule antagonists of the androgen receptor (AR) signaling pathway using the MDA cell line in the presence of 0.5 nM R1881 - cell viability counter screen (AID 1259242); further: nearly all actives have a fitted effect of over 45% in size; further: potency means the concentration at half of the fitted maximal effect
Method in brief: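 MDA-kb2 cells (human breast carcinoma, stably carrying MMTV-luciferase reporter) were exposed to compounds with 0.5 nM R1881 (final) for 16 hr at 37C, 0% CO2; viability then read as live-cell protease fluorescence (CellTiter-Fluor, 30 min) in the same wells.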

[4] = target: Estrogen receptor (Homo sapiens) (UniProt P03372); assay: qHTS assay to identify small molecule antagonists of the estrogen receptor alpha (ER-alpha) signaling pathway using the BG1 cell line in the presence of 0.1 nM 17-beta-estradiol (AID 1259244); further: nearly all actives have a fitted effect of over 50% in size; further: potency means the concentration at half of the fitted maximal effect
Estrogen receptor (Homo sapiens), sequence (P03372 whole entry, looked up): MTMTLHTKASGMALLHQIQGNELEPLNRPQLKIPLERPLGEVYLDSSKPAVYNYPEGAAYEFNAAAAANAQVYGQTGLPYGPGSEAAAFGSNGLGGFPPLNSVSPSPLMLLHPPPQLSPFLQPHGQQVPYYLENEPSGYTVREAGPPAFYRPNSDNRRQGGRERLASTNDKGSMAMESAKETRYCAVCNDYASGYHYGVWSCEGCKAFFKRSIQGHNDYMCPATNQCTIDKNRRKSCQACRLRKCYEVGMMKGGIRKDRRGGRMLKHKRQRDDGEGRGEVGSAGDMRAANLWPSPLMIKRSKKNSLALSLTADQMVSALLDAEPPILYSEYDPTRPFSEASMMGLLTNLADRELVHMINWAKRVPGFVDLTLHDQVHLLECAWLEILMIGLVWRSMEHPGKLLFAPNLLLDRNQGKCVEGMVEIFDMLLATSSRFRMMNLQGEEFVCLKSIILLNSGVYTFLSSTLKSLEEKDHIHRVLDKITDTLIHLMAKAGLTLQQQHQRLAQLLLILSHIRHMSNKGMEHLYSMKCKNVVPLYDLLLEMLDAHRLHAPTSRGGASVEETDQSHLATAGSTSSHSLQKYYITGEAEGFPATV
Method in brief: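 VM7Luc4E2 cells (endogenous full-length ER-alpha, stable 4xERE-luciferase) were grown 5 days in phenol red-free medium with charcoal-stripped FBS, then exposed 22 h at 37C to compounds plus 0.1 nM (final) 17beta-estradiol; ONE-Glo luminescence read-out.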

[5] = qHTS assay to identify small molecule HDAC inhibitors (AID 1259364); further: top concentration of the series differs between compounds; nearly all actives have a fitted effect of over 45% in size
Method in brief: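 Wild-type HCT-116 cells were plated overnight, exposed to compounds for 2 h at 37 °C, then given HDAC-Glo class I/II luminogenic reagent for 30 min at room temperature before luminescence was read.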

[6] = qHTS assay to identify small molecule HDAC inhibitors - cell viability counter screen (AID 1259365); further: series mostly up to about 92 µM; nearly all actives have a fitted effect of over 50% in size
Method in brief: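 Measured quantity is CellTiter-Glo luminescence from wild-type HCT-116 cells after compound incubation of 2hr at 37C, 5% CO2; reagent developed 30min at room temperature.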

[7] = qHTS assay to identify small molecule agonists of the sonic hedgehog signaling (Shh) pathway - cell viability counter screen (AID 1259366); further: nearly all actives have a fitted effect of over 50% in size; further: potency means the concentration at half of the fitted maximal effect
Method in brief: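 In quantitative high-throughput format, 3T3 Gli1-Luc cells were exposed to compounds for 24hr and multiplexed for viability using CellTiter-Fluor, incubated 1hr at 37C before the fluorescence read.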

[8] = qHTS assay to identify small molecule agonists of the sonic hedgehog signaling (Shh) pathway (AID 1259368; calls by dose curve; further: series mostly up to about 92 µM; nearly all actives have a fitted effect of over 15% in size)
Method in brief: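 NIH/3T3-derived 3T3Gli1-Luc cells carrying a stably integrated Gli1 response element–firefly luciferase reporter were plated, left 4 hr at 37 C, then given compounds in DMSO for 24 hr. Luminescence was read 30 min after adding luciferase reagent.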

[9] = qHTS assay to identify small molecule antagonists of the sonic hedgehog signaling (Shh) pathway (AID 1259369; calls by dose curve; further: nearly all actives have a fitted effect of over 45% in size; further: potency means the concentration at half of the fitted maximal effect)
Method in brief: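 NIH/3T3-derived 3T3Gli1-Luc cells with stably integrated Gli1-Luc reporter were preincubated 4hr at 37 C, then given compounds in DMSO plus Shh conditioned medium and incubated 24hr. Firefly luciferase luminescence read after 30min reagent at room temperature.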

[10] = target: Estrogen receptor beta (Homo sapiens) (UniProt Q92731); assay: qHTS assay to identify small molecule agonists of the estrogen receptor beta (ER-beta) signaling pathway (AID 1259377; active means well fitted activation curve with a large enough effect in the signal ratio in the repeat runs, not every such curve was filed as active; the % refers to the signal ratio)
Estrogen receptor beta (Homo sapiens), sequence (Q92731 whole entry, looked up): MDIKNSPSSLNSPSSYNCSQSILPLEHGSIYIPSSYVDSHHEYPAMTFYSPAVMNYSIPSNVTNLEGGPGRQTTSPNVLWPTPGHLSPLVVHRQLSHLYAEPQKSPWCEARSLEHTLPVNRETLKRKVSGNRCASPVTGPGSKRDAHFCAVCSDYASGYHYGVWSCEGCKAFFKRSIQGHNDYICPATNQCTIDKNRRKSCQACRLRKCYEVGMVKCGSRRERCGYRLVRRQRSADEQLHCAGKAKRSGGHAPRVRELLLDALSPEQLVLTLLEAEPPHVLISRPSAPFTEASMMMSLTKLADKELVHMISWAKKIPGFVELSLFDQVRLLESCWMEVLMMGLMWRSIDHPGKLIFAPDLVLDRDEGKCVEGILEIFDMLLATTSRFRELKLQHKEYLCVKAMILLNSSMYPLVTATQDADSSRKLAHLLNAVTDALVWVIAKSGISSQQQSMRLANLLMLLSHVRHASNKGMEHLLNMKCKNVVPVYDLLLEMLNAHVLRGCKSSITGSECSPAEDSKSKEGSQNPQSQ
Method in brief: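 Reporter cells (HEK293T, ER-beta-UAS-bla) receive compounds or DMSO after a 6 hr pre-incubation. They then incubate 16 hr at 37C/5% CO2, and fluorescence from LiveBLAzer B/G substrate is measured after 2 hours at room temperature.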

[11] = target: Estrogen receptor beta (Homo sapiens) (UniProt Q92731); assay: qHTS assay to identify small molecule antagonists of the estrogen receptor beta (ER-beta) signaling pathway (AID 1259378; active means well fitted inhibition curve with a large enough effect in the signal ratio in the repeat runs, not every such curve was filed as active; the % refers to the signal ratio)
Method in brief: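 ER-beta-UAS-bla HEK293T cells in 2% charcoal-stripped FBS medium treated with compound plus 1nM final 17-beta-estradiol for 16 hr at 37C. Beta-lactamase reporter read by FRET substrate fluorescence after 2 hours at room temperature.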

[12] = qHTS assay to identify small molecule agonists of the androgen receptor (AR) signaling pathway in the presence of an antagonist - cell viability counter screen (AID 1259379); further: series mostly up to about 92 µM; nearly all actives have a fitted effect of over 25% in size
Method in brief: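 MDA-kb2 human breast carcinoma cells (stable MMTV-luciferase, AR/GR responsive) were seeded 3,000 cells/well, pre-incubated 5 hr at 37C without CO2, then given 3.0uM nilutamide and compounds at 15 concentrations for 16 hr. Viability was read by CellTiter-Fluor fluorescence.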

[13] = qHTS assay to identify small molecule agonists of the estrogen receptor beta (ER-beta) signaling pathway - cell viability counter screen (AID 1259380); further: nearly all actives have a fitted effect of over 30% in size; further: potency means the concentration at half of the fitted maximal effect
Method in brief: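 ER-beta-UAS-bla HEK293T cells in medium with 2% charcoal-stripped FBS were preincubated 6 hr at 37C, dosed with compound in DMSO for 16 hr, then after the bla read, CellTiter-Glo was added for 30 min at room temperature; luminescence recorded.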

[14] = qHTS assay to identify small molecule antagonists of the estrogen receptor beta (ER-beta) signaling pathway - cell viability counter screen (AID 1259382); further: series mostly up to about 92 µM; nearly all actives have a fitted effect of over 55% in size
Method in brief: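 ER-beta-UAS-bla HEK293T cells (2,000/well, 2% charcoal-stripped FBS) were pre-incubated 6 hr at 37C, then given compound plus 1nM final 17-beta-estradiol for 16 hr. Viability was read in the same wells by CellTiter-Glo luminescence after 30 min at room temperature.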

[15] = qHTS assay to identify small molecule agonists or antagonists of the thyroid stimulating hormone receptor (TSHR) signaling pathway - wild type cell line counter screen (AID 1259384; calls by dose curve)
Method in brief: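 Wild-type Hek293 cells, 800/well, 18 h at 37C, then compound with Ro20-1724 for 30 min RT. cAMP by HTRF (cAMP-d2/anti-cAMP cryptate), 1 h RT, fluorescence read. 15 concentrations, triplicates.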

[16] = qHTS assay to identify small molecule antagonists of the sonic hedgehog signaling (Shh) pathway - cell viability counter screen (AID 1259367); further: nearly all actives have a fitted effect of over 55% in size; further: potency means the concentration at half of the fitted maximal effect
Method in brief: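 Seed 3T3 Gli1-Luc cells at 2,000 per well; incubate 4 hr; add compound in DMSO, then conditioned medium; incubate at 37C with 5% CO2; add CellTiter-Fluor after 23 hr; read fluorescence 1 hr later.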

[17] = qHTS assay to identify small molecule phospholipidosis (PLD) inducers (AID 1259344; active means well fitted curve in the direction sought with a large enough effect; an effect the other way counts as inactive or inconclusive)
Method in brief: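 Quantitative HTS in HepG2: compound plus LipidTOX Red dye for 24 h, paraformaldehyde fixation with Hoechst 33342, widefield high-content imaging; amiodarone as positive and DMSO as negative control.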

[18] = target: Estrogen receptor (Homo sapiens) (UniProt P03372); assay: qHTS assay to identify small molecule agonists of the estrogen receptor alpha (ER-alpha) signaling pathway in the presence of an antagonist (AID 1259383; calls by dose curve; further: top concentration of the series differs between compounds; nearly all actives have a fitted effect of over 15% in size)
Method in brief: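 VM7Luc4E2 cells (endogenous full-length ER-alpha, 4×ERE-luciferase) were precultured 5 days in phenol red-free medium with 10% charcoal-stripped FBS, given 10.0nM ICI-182,780 (final), then treated with compounds at 15 concentrations for 22hr at 37C; luminescence read with ONE-Glo.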

Measured: Potency

COCC(=O)O
inactive: [1] | [2] | [3] | [4] | [5] | [6] | [7] | [8] | [10] | [11] | [12] | [13] | [14] | [15]
1.25 µM (active) and inactive: [9]

C=C1C2CCC(C2)C1(C)C (stereo not drawn)
inactive: [1] | [2] | [3] | [4] | [5] | [6] | [7] | [16] | [8] | [9] | [10] | [11] | [12] | [13] | [14] | [15]

CCCCCC/C=C/CCCCCCCC(=O)O
inactive: [1] | [2] | [3] | [4] | [5] | [6] | [7] | [16] | [8] | [9] | [10] | [11] | [13] | [14] | [15]

CCOC(=O)/C=C\C(=O)OCC
inactive: [1] | [2] | [3] | [4] | [5] | [6] | [7] | [16] | [8] | [9] | [13] | [14] | [15]

CC#C[C@]1(O)CC[C@H]2[C@@H]3CCC4=CC(=O)CCC4=C3[C@@H](c3ccc(N(C)C)cc3)C[C@@]21C
inactive: [1] | [2] | [3] | [17] | [5] | [6] | [7] | [16] | [8] | [10] | [14] | [18] | [15]

OCCOCCOCCOCCO
inactive: [1] | [2] | [3] | [4] | [5] | [6] | [7] | [16] | [8] | [9] | [10] | [11] | [12] | [13] | [14] | [18] | [15]

CN(C)c1ccc(C(=N)c2ccc(N(C)C)cc2)cc1
active: [2] 18.6 µM | [3] 48 µM and 46.7 µM | [4] 17 µM and 23.4 µM | [7] 48 µM | [16] 48 µM and 23.4 µM | [9] 2.4 µM and 11.7 µM
inactive: [1] | [5] | [6] | [8] | [10] | [11] | [14] | [15]

Clc1cc(Cl)c(Cl)cc1Cl
inactive: [1] | [2] | [3] | [4] | [5] | [6] | [7] | [8] | [9] | [10] | [11] | [12] | [13] | [14]

CCCCCCOC(C)=O
inactive and 30.6 µM (active): [13]
inactive: [1] | [2] | [3] | [4] | [5] | [6] | [7] | [8] | [9] | [14] | [15]

O=[N+]([O-])C(CO)(CO)CO
214 nM (active) and inactive: [16]
active: [7] 30.2 µM and 48.6 µM | [9] 0.151 µM
inactive: [1] | [2] | [3] | [4] | [5] | [6] | [8] | [10] | [11] | [13] | [14] | [18] | [15]

Cc1cc(O)cc(C)c1Cl
active: [9] 3.06 µM
inactive: [1] | [2] | [3] | [17] | [5] | [6] | [7] | [16] | [8] | [10] | [11] | [12] | [13] | [14] | [15]

Oc1c(Cl)cc(Cl)c(Cl)c1Cl
inactive: [1] | [2] | [3] | [5] | [6] | [7] | [16] | [8] | [10] | [12] | [18] | [15]
active: [4] 47.5 µM and 61.1 µM | [9] 48.6 µM

CCCCOCCO
inactive: [1] | [2] | [3] | [4] | [5] | [6] | [7] | [16] | [8] | [9] | [12] | [13] | [14] | [18] | [15]

CC1(C)CC(N=C=O)CC(C)(CN=C=O)C1 (stereo not drawn)
inactive: [1] | [2] | [3] | [4] | [5] | [6] | [7] | [8] | [9] | [13] | [14] | [15]

O=S(=O)(Oc1ccc(Cl)cc1Cl)c1ccccc1
inactive: [1] | [2] | [3] | [4] | [5] | [6] | [7] | [16] | [8] | [9] | [12] | [13] | [14] | [15]

Cc1cc(NS(=O)(=O)c2ccc(N)cc2)no1
inactive: [1] | [2] | [3] | [17] | [5] | [6] | [7] | [16] | [8] | [9] | [10] | [13] | [14] | [15]

NCc1cccc(CN)c1
inactive: [1] | [2] | [3] | [4] | [5] | [6] | [7] | [16] | [8] | [9] | [10] | [11] | [13] | [14] | [15]

CC(C)Cc1ccccc1
inactive: [1] | [2] | [3] | [4] | [5] | [6] | [7] | [8] | [9] | [12] | [13] | [14] | [15]
